We go through five compounds from PubChem BioAssay (NCATS).

Records with an inconclusive call do not appear. Active and inactive are the calls of the source. Unless noted, calls come from the whole dose curve.

Assay [1] concerns the target Peroxisome proliferator-activated receptor delta (Homo sapiens) (UniProt Q03181). Nature of the assay: qHTS assay for small molecule agonists of peroxisome proliferator-activated receptor delta signaling (AID 588534).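 Note: 0% = DMSO basal wells and 100% = positive control agonist at 10 µM.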 In outline: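 Cell-based beta-lactamase reporter assay run in agonist mode: cells seeded and incubated 5 hrs at 37 C, compounds added and incubated 18 hrs at 37 C. CCF4 dye fluorescence read after 2 hrs at RT; EC50 and efficacy from Hill fits.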
(qHTS replaces the single test concentration by a dilution series.)

Assay [2] can be described thus: qHTS assay for small molecule antagonists of peroxisome proliferator-activated receptor delta signaling (AID 588535; active = well fitted inhibition curve with a large enough effect in the signal ratio, with a control signal flat, not every such curve was filed as active; the % refers to the signal ratio;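 for max response: cells co-treated with a PPAR-delta agonist as stimulator during compound exposure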). As to conditions: HEK293T PPARd-UAS-bla, beta-lactamase FRET ratio, 18 h; 460 nm channel. In a few lines: (§1)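 GeneBLAzer PPAR-delta-UAS-bla HEK293T cells in medium with 2% charcoal/dextran FBS were preincubated 5 hrs at 37 C, then given compounds, incubated 18 hrs at 37 C, and read by CCF4 beta-lactamase fluorescence; IC50 from Hill fits.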

Assay [3] has as its target Peroxisome proliferator-activated receptor delta (Homo sapiens) (UniProt Q03181). Described as above. In a few lines: as §1
Assay [4] deals with Vitamin D3 receptor (Homo sapiens) (UniProt P11473). Nature of the assay: qHTS assay for small molecule antagonists of vitamin D receptor signaling (AID 588541).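 Note: receptor activated by calcitriol during compound treatment; series mostly up to about 77 µM; % is set by controls: 0 for no effect and ±100 for the full control effect.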 In outline: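 VDR-UAS-bla HEK293T cells (2000/well, 2% charcoal-stripped FBS) were treated with titrated compounds plus 1-alpha,25-dihydroxyvitamin D3 (50 nM or 3 nM final) for 16 h at 37 C. CCF4 beta-lactamase fluorescence was read; Hill fits gave IC50.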

For assay [5], the target named is Retinoic acid receptor RXR-alpha (Homo sapiens) (UniProt P19793). Nature of the assay: qHTS assay for small molecule agonists of retinoid X receptor alpha signaling (AID 588544).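 Note: 0% = DMSO basal wells and 100% = reference agonist.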
In assay [6] the target is Thyroid hormone receptor beta (Homo sapiens) (UniProt P10828). Nature of the assay: qHTS assay for small molecule agonists of thyroid hormone receptor beta signaling (AID 588545). In a few lines: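 Agonist activity was read as beta-lactamase CCF4 fluorescence (405 ex, 460/530 em), scaled between DMSO (0%) and 10 nM T3 (100%), then Hill-fitted for EC50 and efficacy. HEK 293 TR-UAS-bla cells in 2% charcoal/dextran FBS medium were exposed 18 h at 37 C.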

Assay [7] is described as follows: qHTS assay for small molecule antagonists of retinoid X receptor alpha signaling (AID 588546; active = well fitted inhibition curve with a large enough effect in the signal ratio, with a control signal flat, not every such curve was filed as active; the % refers to the signal ratio;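 note: cells stimulated with 9-cis-retinoic acid as agonist; % is set by controls: 0 for no effect and ±100 for the full control effect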). As to conditions: HEK293T RXRa-UAS-bla, beta-lactamase ratio, antagonist mode; measured here: W530 green channel, cytotoxicity proxy. In outline: (§2)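 Beta-lactamase reporter inhibition, read as CCF4 fluorescence ratio (ex 405, em 460/530 nm) after 2 h at RT. HEK293T UAS-bla cells, 2500/well, were stimulated with 9-cis-RA at 500 or 100 nM final alongside test compound for 18 h at 37 C.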

Assay [8] deals with Retinoic acid receptor RXR-alpha (Homo sapiens) (UniProt P19793). Described as above. As to conditions: HEK293T RXRa-UAS-bla, beta-lactamase ratio, antagonist mode. In outline: as §2
In assay [9] the target is Thyroid hormone receptor beta (Homo sapiens) (UniProt P10828). Nature of the assay: qHTS assay for small molecule antagonists of thyroid hormone receptor beta signaling (AID 588547; active = well fitted inhibition curve with a large enough effect in the signal ratio, with a control signal flat, not every such curve was filed as active; the % refers to the signal ratio;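 note: cells stimulated with 0.4 nM T3 agonist during compound exposure; series mostly up to about 77 µM; % is set by controls: 0 for no effect and ±100 for the full control effect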). To be noted: TR-UAS-bla HEK293, beta-lactamase ratio, antagonist mode, 18 h. In outline:
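TR-UAS-bla GripTite HEK293 cells in 2% charcoal/dextran FBS medium were preincubated 4 h at 37 C, given compound (0.59 nM to 92 uM) plus 0.4 nM T3 (final) for 18 h, then CCF4 for 2 h at RT; Hill fit gave IC50.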

Assay [10] in a line: qHTS assay for small molecule activators of the p53 signaling pathway (AID 651743; active = well fitted activation curve with a large enough effect in the signal ratio, not every such curve was filed as active; the % refers to the signal ratio; note: series mostly up to about 92 µM; % of control where 0% means no effect). As to conditions: HCT-116 p53RE-bla, beta-lactamase FRET ratio, 16 h; activation: stronger effect = higher value. In outline: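 p53RE-bla HCT-116 cells with a stably integrated beta-lactamase reporter under p53 response elements were plated, rested 5 hours at 37 C/5% CO2, then exposed to compounds in DMSO for 16 hours at 37 C. LiveBLAzer B/G FRET substrate was read after 2 hours at room temperature.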

The nature of assay [11]: qHTS assay for small molecule activators of the nuclear factor-kappa B (NF-kB) signaling pathway (AID 651749; active = well fitted activation curve with a large enough effect in the signal ratio; the % refers to the signal ratio; note: series mostly up to about 77 µM; % of control where 0% means no effect). As to conditions: NF-kB-bla ME-180 cells, beta-lactamase FRET ratio, 16 h; activation: stronger effect = higher value. In outline: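 ME-180 cells stably carrying a beta-lactamase reporter under an NF-kB response element were exposed to compound or DMSO vehicle for 16 hr at 37C, 5% CO2. Pathway activation was read by FRET, since reporter expression disrupts FRET.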

In assay [12] the target is Peroxisome proliferator-activated receptor alpha (Homo sapiens) (UniProt Q07869). Nature of the assay: qHTS assay for small molecule agonists of the peroxisome proliferator-activated receptor alpha (PPARalpha) signaling pathway (AID 651778; active = well fitted curve in the direction sought with a large enough effect; an effect the other way counts as inactive or inconclusive; note: % of control where 0% means no effect). As to conditions: PathHunter PPARalpha complementation, chemiluminescence, 6 h; max response: stronger effect = higher value. In a few lines:
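Cells plated at 2,000/well and held overnight at 37 C, 5% CO2, then compound added by pin tool for 6 hr; after PathHunter detection reagent and 60 min at room temperature, chemiluminescence from enzyme complementation was read.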

A short description of assay [13]: qHTS assay for small molecule agonists of the antioxidant response element (ARE) signaling pathway measured by Nrf2-dependant transcriptional activity (AID 720636; active = well fitted curve in the direction sought with a large enough effect in the repeat runs; an effect the other way counts as inactive or inconclusive;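 note: HepG2 cells with an ARE-driven luciferase reporter; % of control where 0% means no effect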). In outline:
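In HepG2 cells engineered with an Nrf2-responsive luciferase gene, ARE induction was quantified as luminescence after 16 hr compound treatment at 37 C.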

The nature of assay [14]: qHTS assay for small molecule agonists of the antioxidant response element (ARE) signaling pathway measured by Nrf2-dependant transcriptional activity - cell viability counter screen (AID 720653; active = well fitted curve in the direction sought with a large enough effect in the repeat runs; an effect the other way counts as inactive or inconclusive; note: % is set by controls: 0 for no effect and ±100 for the full control effect). As to conditions: ARE-bla HepG2 viability, CellTiter-Glo ATP luminescence, 16 h; max response: stronger effect = lower value. In a few lines: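 ARE-bla HepG2 cells (2,000/well) rested 5 hrs at 37C/5% CO2, then exposed to compounds in DMSO for 16 hrs. Viability was read in the same wells as intracellular ATP by luminescence, 30 min at room temperature after reagent addition.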

Assay [15] in a line: qHTS assay for cell viability of HEK293 cells (AID 743288; active = well fitted curve in the direction sought with a large enough effect; an effect the other way counts as inactive or inconclusive; note: % is set by controls: 0 for no effect and ±100 for the full control effect; nearly all actives have a fitted effect of over 50% in size). As to conditions: ATP luminescence (CellTiter-Glo), 18 h; max response: stronger effect = lower value. In outline: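 Environmental chemicals tested in qHTS format against parental HEK293 cells; 18 h treatment, 37 C; read-out ATP luminescence (CellTiter-Glo), 30 min RT development.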
Assay [16] in a line: qHTS assay for cell viability of the p53RE-bla HCT-116 cell line (AID 743292; active = well fitted curve in the direction sought with a large enough effect; an effect the other way counts as inactive or inconclusive; note: % is set by controls: 0 for no effect and ±100 for the full control effect; nearly all actives have a fitted effect of over 55% in size). In a few lines:
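Intracellular ATP of p53RE-bla HCT-116 cells measured by luciferase luminescence following 16 h compound incubation at 37 C; DMSO-only wells served as vehicle controls.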

In assay [17] the target is Nuclear receptor subfamily 1 group I member 2 (Rattus norvegicus) (UniProt Q9R1A7). Nature of the assay: qHTS assay for small molecule activators of the rat pregnane X receptor (rPXR) signaling pathway (AID 651751; call rule not given here; note: 0% is about no effect). To be noted: rPXR reporter cells, luciferase (One-Glo), 24 h.
For assay [18], the target named is Glucocorticoid receptor (Homo sapiens) (UniProt P04150). Nature of the assay: qHTS assay for small molecule antagonists of glucocorticoid receptor signaling (AID 588533; active = well fitted inhibition curve with a large enough effect in the signal ratio, with a control signal flat, not every such curve was filed as active; the % refers to the signal ratio). In outline: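 Antagonist-mode qHTS: compound titrations added to GRE-bla HeLa cells, then dexamethasone 2 nM final; 18 h, 37 C. CCF4 FRET fluorescence normalized to dexamethasone and DMSO; IC50 from Hill fit.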

A short description of assay [19]: qHTS assay for environmental chemicals that activate the Aryl hydrocarbon Receptor (AhR) signaling pathway (AID 651777; active = well fitted curve in the direction sought with a large enough effect; an effect the other way counts as inactive or inconclusive; note: nearly all actives have a fitted effect of over 15% in size; note: potency is the fitted concentration of half-maximal effect; for activation: % of control where 0% means no effect). To be noted: 1A2-DRE human hepatoma cells, luciferase, 24 h; activation: stronger effect = higher value. In a few lines:
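Measured luciferase activity, read 30 min after One-Glo addition at room temperature, from human hepatoma cells bearing a dioxin response element–CYP1A2 promoter reporter and exposed to compound for 24 hr at 37 C.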

Assay [20] deals with Estrogen receptor (Homo sapiens) (UniProt P03372). Nature of the assay: qHTS assay for small molecule agonists of estrogen receptor alpha signaling (AID 588514).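 Note: 0% = vehicle only and 100% = reference agonist; nearly all actives have a fitted effect of over 70% in size.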 In outline:
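ER-alpha-UAS-bla GripTite HEK 293 cells in medium with 2% charcoal/dextran-treated FBS were treated with compound titrations at 37 C for 18 hrs; beta-lactamase reporter read by CCF4 fluorescence after 2 hrs at RT.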

Chain of Peroxisome proliferator-activated receptor alpha (Homo sapiens) (Q07869 whole entry, looked up): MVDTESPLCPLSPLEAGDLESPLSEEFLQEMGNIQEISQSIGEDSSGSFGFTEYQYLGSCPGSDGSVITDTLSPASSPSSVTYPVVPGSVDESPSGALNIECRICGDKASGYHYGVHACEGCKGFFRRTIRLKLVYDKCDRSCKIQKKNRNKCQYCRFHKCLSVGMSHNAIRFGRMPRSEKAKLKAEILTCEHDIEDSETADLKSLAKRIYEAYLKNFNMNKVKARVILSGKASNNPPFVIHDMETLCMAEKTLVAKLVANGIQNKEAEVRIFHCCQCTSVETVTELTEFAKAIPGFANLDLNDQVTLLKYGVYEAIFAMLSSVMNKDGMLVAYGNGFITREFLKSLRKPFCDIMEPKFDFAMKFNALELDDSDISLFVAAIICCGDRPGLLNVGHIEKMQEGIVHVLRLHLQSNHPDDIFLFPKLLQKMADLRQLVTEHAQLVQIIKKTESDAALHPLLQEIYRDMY
Chain of Peroxisome proliferator-activated receptor delta (Homo sapiens) (Q03181 whole entry, looked up): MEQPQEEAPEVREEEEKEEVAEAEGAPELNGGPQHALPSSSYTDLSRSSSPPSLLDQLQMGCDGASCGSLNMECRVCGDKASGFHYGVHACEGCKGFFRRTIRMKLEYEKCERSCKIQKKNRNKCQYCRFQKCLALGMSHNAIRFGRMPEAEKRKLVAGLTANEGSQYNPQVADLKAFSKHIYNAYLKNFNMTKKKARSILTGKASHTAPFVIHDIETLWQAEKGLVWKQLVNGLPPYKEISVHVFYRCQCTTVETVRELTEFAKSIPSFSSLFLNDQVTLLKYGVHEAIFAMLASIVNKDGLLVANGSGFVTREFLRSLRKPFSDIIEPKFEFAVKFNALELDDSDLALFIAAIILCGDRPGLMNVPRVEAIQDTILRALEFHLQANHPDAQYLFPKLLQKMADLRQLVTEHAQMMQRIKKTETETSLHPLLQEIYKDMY
Chain of Vitamin D3 receptor (Homo sapiens) (P11473 whole entry, looked up): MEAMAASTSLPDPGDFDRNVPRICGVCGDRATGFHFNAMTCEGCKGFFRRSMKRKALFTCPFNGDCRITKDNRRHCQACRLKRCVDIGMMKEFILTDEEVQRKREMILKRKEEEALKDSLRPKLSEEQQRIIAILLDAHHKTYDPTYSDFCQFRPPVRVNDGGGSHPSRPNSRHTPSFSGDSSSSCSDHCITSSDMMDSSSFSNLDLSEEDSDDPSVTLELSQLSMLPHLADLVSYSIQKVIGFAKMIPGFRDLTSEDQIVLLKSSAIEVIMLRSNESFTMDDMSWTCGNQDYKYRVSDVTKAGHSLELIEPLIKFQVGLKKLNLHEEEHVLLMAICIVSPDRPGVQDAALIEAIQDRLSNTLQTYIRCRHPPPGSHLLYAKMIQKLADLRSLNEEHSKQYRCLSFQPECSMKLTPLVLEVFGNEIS
Chain of Nuclear receptor subfamily 1 group I member 2 (Rattus norvegicus) (Q9R1A7 whole entry, looked up): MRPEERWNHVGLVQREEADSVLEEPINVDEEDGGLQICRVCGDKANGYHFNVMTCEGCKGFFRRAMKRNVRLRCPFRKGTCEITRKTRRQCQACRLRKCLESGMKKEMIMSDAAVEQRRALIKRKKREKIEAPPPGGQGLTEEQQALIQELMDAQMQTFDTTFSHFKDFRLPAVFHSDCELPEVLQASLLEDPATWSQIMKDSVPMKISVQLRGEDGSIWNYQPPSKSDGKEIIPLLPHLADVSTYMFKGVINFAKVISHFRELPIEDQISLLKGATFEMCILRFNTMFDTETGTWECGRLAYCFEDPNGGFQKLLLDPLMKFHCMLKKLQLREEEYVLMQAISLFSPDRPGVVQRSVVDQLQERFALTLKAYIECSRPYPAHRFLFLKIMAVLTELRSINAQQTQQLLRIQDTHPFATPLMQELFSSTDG
Chain of Retinoic acid receptor RXR-alpha (Homo sapiens) (P19793 whole entry, looked up): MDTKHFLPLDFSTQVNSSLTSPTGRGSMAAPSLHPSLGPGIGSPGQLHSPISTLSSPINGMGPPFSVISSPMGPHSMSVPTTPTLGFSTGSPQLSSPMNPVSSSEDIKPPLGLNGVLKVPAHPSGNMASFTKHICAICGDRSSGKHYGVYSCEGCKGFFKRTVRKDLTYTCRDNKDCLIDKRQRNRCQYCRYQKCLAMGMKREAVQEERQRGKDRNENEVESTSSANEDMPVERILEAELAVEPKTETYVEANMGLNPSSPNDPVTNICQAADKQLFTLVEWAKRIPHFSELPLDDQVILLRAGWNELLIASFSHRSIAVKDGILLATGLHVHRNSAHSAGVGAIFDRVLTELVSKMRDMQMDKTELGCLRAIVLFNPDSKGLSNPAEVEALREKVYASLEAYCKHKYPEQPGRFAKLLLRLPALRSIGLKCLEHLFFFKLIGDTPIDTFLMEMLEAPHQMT
Chain of Thyroid hormone receptor beta (Homo sapiens) (P10828 whole entry, looked up): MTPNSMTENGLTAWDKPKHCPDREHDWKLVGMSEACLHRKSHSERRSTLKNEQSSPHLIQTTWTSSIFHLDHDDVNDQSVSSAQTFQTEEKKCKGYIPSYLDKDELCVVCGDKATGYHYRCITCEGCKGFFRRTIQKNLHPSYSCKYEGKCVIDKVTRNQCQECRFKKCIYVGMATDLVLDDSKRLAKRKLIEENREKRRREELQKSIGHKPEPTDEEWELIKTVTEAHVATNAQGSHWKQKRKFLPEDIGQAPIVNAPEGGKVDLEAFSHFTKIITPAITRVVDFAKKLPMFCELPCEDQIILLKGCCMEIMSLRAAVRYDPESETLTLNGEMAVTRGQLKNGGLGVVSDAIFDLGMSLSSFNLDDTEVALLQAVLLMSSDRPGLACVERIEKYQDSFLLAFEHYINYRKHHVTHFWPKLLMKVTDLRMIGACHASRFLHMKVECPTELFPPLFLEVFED
Chain of Glucocorticoid receptor (Homo sapiens) (P04150 whole entry, looked up): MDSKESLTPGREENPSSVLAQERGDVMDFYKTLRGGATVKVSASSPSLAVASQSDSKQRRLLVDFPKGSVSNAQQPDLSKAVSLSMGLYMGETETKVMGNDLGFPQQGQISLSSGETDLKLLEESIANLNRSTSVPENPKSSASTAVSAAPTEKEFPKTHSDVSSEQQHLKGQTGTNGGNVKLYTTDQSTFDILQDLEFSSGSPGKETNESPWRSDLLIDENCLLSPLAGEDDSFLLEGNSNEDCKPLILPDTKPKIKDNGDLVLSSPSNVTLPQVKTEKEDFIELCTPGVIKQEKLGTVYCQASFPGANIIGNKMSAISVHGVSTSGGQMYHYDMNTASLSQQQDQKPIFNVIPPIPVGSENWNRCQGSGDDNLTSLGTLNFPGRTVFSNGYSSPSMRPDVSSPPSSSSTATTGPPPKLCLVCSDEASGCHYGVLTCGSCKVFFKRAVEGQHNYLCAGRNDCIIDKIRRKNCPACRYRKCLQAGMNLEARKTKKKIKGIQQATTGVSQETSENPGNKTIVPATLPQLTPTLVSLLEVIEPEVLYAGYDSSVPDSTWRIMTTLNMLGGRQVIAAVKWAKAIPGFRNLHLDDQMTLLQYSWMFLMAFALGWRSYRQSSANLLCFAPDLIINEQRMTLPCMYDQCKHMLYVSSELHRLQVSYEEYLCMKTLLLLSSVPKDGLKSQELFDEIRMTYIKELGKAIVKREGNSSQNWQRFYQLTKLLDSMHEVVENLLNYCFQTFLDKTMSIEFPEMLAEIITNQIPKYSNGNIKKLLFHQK
Chain of Estrogen receptor (Homo sapiens) (P03372 whole entry, looked up): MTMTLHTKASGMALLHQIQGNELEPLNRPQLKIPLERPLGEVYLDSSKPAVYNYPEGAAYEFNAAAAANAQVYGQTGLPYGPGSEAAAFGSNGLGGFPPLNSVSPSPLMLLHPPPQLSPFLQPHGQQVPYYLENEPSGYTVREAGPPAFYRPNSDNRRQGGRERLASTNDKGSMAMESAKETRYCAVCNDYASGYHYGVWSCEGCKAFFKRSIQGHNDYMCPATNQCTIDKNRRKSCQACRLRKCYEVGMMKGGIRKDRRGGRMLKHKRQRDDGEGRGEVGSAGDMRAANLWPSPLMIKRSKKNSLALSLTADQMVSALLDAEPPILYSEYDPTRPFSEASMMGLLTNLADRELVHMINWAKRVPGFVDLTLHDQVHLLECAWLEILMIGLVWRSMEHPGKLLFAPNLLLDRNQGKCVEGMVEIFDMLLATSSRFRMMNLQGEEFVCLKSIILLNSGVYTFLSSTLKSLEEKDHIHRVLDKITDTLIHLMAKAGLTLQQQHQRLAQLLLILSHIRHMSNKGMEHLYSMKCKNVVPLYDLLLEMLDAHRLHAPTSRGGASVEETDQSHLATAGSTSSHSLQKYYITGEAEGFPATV

As for `CCOP(=O)(OCC)OP(=O)(OCC)OCC`, in assay [1], the call was inactive. The max response in [2] is 14.8%; in [7], -3.28%; in assay [8], -9.63% (inactive); in [12], -1.23% (inactive); in [14], 5.73% (inactive); in [15] it was -8.91% (inactive). For the same compound, the max response in assay [17] was 8.32% (inactive). Further, the Potency result in assay [3], in [4], in assay [5], in [6], in assay [13] and in assay [16] was “inactive” each time. For the same compound, the activity change % (negative = inhibition) in assay [9] is 15.3% (inactive). For the same compound, the values for the activation in assay [10] and in assay [11] were -6.2% (inactive) and -0.353% (inactive), respectively.

Consider `CNC(=O)N(C)c1nc2ccccc2s1`, for which the Potency result in assay [18], in assay [4], in [5], in assay [6] and in assay [16] was “inactive” in each case. The call in [1] was inactive. Also, the max response in [7] was 0.29%; in assay [8] it was -2.41% (inactive); in assay [12] it was -2.93% (inactive); in [14] it was -8.17% (inactive); in [15], -16.4% (inactive). In addition, the activity change % (negative = inhibition) in assay [9] was 9.18% (inactive). Also, the activation in assay [11] was 0.981% (inactive). In assay [19], the Potency was 44.7 µM (active).

As to `CCNc1nc(NC(C)C)nc(SC)n1`, the call in assay [1] was inactive. For the same compound, the max response in assay [2] was 5.95%; in [7] it was -15.6%; in assay [8] it was -29% (inactive); in [12], -2.07% (inactive); in [14] it was 4.35% (inactive); in assay [15] it was -10.8% (inactive). Besides, the max response in assay [17] is -3.53% (inactive). The Potency result in assay [3], in [4], in assay [5], in [6] and in assay [16] was “inactive” each time. The activity change % (negative = inhibition) in assay [9] was 5.24% (inactive). For the same compound, the activation in assay [11] was -1.51% (inactive); in assay [19], 0.555% (inactive).

As for `CCCCOC(=O)[C@@H](C)Oc1ccc(Oc2ccc(C#N)cc2F)cc1`, the Potency result in assay [20], in [18], in [5], in assay [6] and in assay [13] was “inactive” each time. The compound was called inactive in assay [1]. Further, the max response in assay [7] was 13.4%; in assay [8], 12.7% (inactive); in assay [12] it was 5.77% (inactive); in assay [14] it was -7.64% (inactive); in assay [15], 2.82% (inactive); in assay [17], 1.04% (inactive). The activity change % (negative = inhibition) in assay [9] is 0.16% (inactive). Further, the activation in assay [10] is -5.96% (inactive); in [11], 0.919% (inactive); in assay [19] it was -2.2% (inactive).

As to `CNP(=O)(OC)Oc1ccc(C(C)(C)C)cc1Cl` (stereo not given), the Potency result in assay [20], in assay [3], in [4], in assay [5], in assay [6] and in assay [16] was “inactive” each time. For the same compound, in [1], the call was inactive. The max response in assay [2] is 45%; in assay [7] it was 2.01%; in [8], 11.9% (inactive); in assay [12], -2.32% (inactive); in [14], 8.45% (inactive); in [15], -10.1% (inactive). In assay [17], the max response is 11.5% (inactive). Moreover, the activation in assay [10] is 6.28% (inactive); in assay [11], 1.2% (inactive); in assay [19], 5.81% (inactive).
